Assay [1] in a line: A CellTox Green Cytotoxicity Assay to monitor cytotoxicity in HEK293 cells - 32 hour (AID 1224881). Also: nearly all actives have a fitted effect of over 40% in size. Summed up:
(§1)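 Homogeneous no-lysis format: HEK293 cell suspension mixed with CellTox Green reagent, seeded, incubated 5 h at 37 C/5% CO2, then dosed by pintool with compound in DMSO.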

A short description of assay [2]: A CellTox Green Cytotoxicity Assay to monitor cytotoxicity in HepG2 cells - 0 hour (AID 1224882). Also: nearly all actives have a fitted effect of over 35% in size. Summed up: (§2)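 Fluorescent DNA-binding dye, 600 HepG2 cells/well, 5 h preincubation then compound in DMSO; same plates read at 0–40 h, 37 C.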
The nature of assay [3]: A CellTox Green Cytotoxicity Assay to monitor cytotoxicity in HepG2 cells - 32 hour (AID 1224883). Also: nearly all actives have a fitted effect of over 50% in size. The procedure, abridged: as §2
Assay [4] can be described thus: A CellTox Green Cytotoxicity Assay to monitor cytotoxicity in HEK293 cells - 8 hour (AID 1224884). Also: nearly all actives have a fitted effect of over 35% in size. Summed up:
as §1

Assay [5] in a line: qHTS RealTime-Glo MT Cell Viability Assay in HepG2 cells - 16 hour (AID 1224885). Also: nearly all actives have a fitted effect of over 50% in size. Summed up: (§3)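 Cells + NanoLuc/prosubstrate dispensed (600 cells/well) → 5 h at 37 C/5% CO2 → compounds in DMSO transferred → 40 h incubation at 37 C, luminescence read at 0, 8, 16, 24, 32, 40 h.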
Background: qHTS replaces the single test concentration by a dilution series.

Assay [6] can be described thus: qHTS RealTime-Glo MT Cell Viability Assay in HEK293 cells - 24 hour (AID 1224886). Also: nearly all actives have a fitted effect of over 50% in size. Also: potency is read from the fitted curve at half-maximal effect. The procedure, abridged: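 Tox21 10K qHTS, HEK293, 600 cells/well, RealTime-Glo reagent co-dispensed with cells; 5 h preincubation, compound by pintool, 37 C, luminescence at 0–40 h.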
The nature of assay [7]: qHTS RealTime-Glo MT Cell Viability Assay in HEK293 cells - 8 hour (AID 1224887). Also: nearly all actives have a fitted effect of over 50% in size. Also: potency is read from the fitted curve at half-maximal effect. Summed up: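 Measured as luminescence from the same continuously cultured HEK293 wells at successive time points (0, 8, 16, 24, 32, 40 h) after compound addition. Reagent present from seeding; dosing at 5 h; incubation 37 C.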
Assay [8] is described as follows: A CellTox Green Cytotoxicity Assay to monitor cytotoxicity in HEK293 cells - 16 hour (AID 1224888). Also: nearly all actives have a fitted effect of over 35% in size. The procedure, abridged: as §1
Assay [9] can be described thus: qHTS RealTime-Glo MT Cell Viability Assay in HepG2 cells - 0 hour (AID 1224889). Also: nearly all actives have a fitted effect of over 50% in size. The procedure, abridged:
as §3

Assay [10] can be described thus: A CellTox Green Cytotoxicity Assay to monitor cytotoxicity in HepG2 cells - 8 hour (AID 1224890). Also: nearly all actives have a fitted effect of over 45% in size. Also: potency is read from the fitted curve at half-maximal effect. Summed up:
as §2

Assay [11] is described as follows: qHTS assay to identify small molecule antagonists of the estrogen receptor alpha (ER-alpha) signaling pathway using the BG1 cell line in the presence of 0.1 nM 17-beta-estradiol - cell viability counter screen (AID 1259241). Also: nearly all actives have a fitted effect of over 40% in size. The procedure, abridged:
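Cytotoxicity counter-screen: live-cell protease activity measured by fluorescence (30 min reagent step) in the same wells. Cells were VM7Luc4E2 with endogenous ER-alpha and ERE-driven luciferase, treated 22 hr at 37C alongside 0.1 nM 17beta-estradiol final.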

Assay [12] can be described thus: qHTS assay to identify small molecule antagonists of the androgen receptor (AR) signaling pathway using the MDA cell line in the presence of 0.5 nM R1881 - cell viability counter screen (AID 1259242). Also: nearly all actives have a fitted effect of over 45% in size. Summed up:
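Human breast carcinoma MDA-kb2 cells, cultured without CO2, receive compounds alongside 0.5 nM (final) R1881 agonist. After 16 hr at 37C, viability is taken as live-cell protease signal.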

For assay [13], the target named is Estrogen receptor (Homo sapiens) (UniProt P03372). Nature of the assay: qHTS assay to identify small molecule antagonists of the estrogen receptor alpha (ER-alpha) signaling pathway using the BG1 cell line in the presence of 0.1 nM 17-beta-estradiol (AID 1259244). Also: nearly all actives have a fitted effect of over 50% in size. The procedure, abridged:
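Seeding of stripped-serum-adapted VM7Luc4E2 cells, 24 h attachment, compound transfer, then 0.1 nM final 17beta-estradiol; after 22 h incubation, ONE-Glo reagent and luminescence reading.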

A short description of assay [14]: qHTS assay to identify small molecule HDAC inhibitors (AID 1259364).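 Also: wild-type HCT-116 cells with endogenous class I/II HDAC activity; top concentration of the series differs between compounds; nearly all actives have a fitted effect of over 45% in size.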 Summed up:
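After a 2 hr compound incubation (37C, 5% CO2), HCT-116 cells seeded at 1,500/well the day before received HDAC-Glo reagent; signal read as luminescence after 30 min at room temperature.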

Assay [15] can be described thus: qHTS assay to identify small molecule HDAC inhibitors - cell viability counter screen (AID 1259365). The procedure, abridged: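 CellTiter-Glo luminescence (30 min, room temperature) reported viability after a 2 h compound exposure at 37 C. Cells: wild-type HCT-116, 1,500 per well, seeded the night before.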
A short description of assay [16]: qHTS assay to identify small molecule agonists of the sonic hedgehog signaling (Shh) pathway - cell viability counter screen (AID 1259366). Also: nearly all actives have a fitted effect of over 50% in size. Summed up:
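Cytotoxicity counter screen: CellTiter-Fluor reagent added after 23 h compound exposure, then 1 h at 37C and fluorescence read. Cells were 3T3 Gli1-Luc, seeded 2,000 per well and dosed 4 h post-plating.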

A short description of assay [17]: qHTS assay to identify small molecule antagonists of the sonic hedgehog signaling (Shh) pathway - cell viability counter screen (AID 1259367). Also: nearly all actives have a fitted effect of over 55% in size. Summed up:
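Cytotoxicity was assessed in parallel with Shh reporter activity by measuring live-cell protease fluorescence (CellTiter-Fluor) in NIH/3T3 cells stably carrying Gli1-Luc, treated with compound under conditioned medium stimulation for 23 hr plus 1 hr reagent incubation.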

Assay [18] is described as follows: qHTS assay to identify small molecule agonists of the sonic hedgehog signaling (Shh) pathway (AID 1259368; calls by dose curve;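 also: NIH/3T3-derived 3T3Gli1-Luc cells carrying a stable Gli1-driven firefly luciferase reporter; series mostly up to about 92 µM; nearly all actives have a fitted effect of over 15% in size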). Summed up: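 Stable NIH/3T3 Gli1-Luc reporter clone; 24 hr cpd exposure after a 4 hr settling period; luminescence endpoint.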
Assay [19] is described as follows: qHTS assay to identify small molecule antagonists of the sonic hedgehog signaling (Shh) pathway (AID 1259369; calls by dose curve; also: nearly all actives have a fitted effect of over 45% in size; also: potency is read from the fitted curve at half-maximal effect). Summed up:
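Gli1 transcriptional reporter (firefly Luc) in NIH/3T3 background, conditioned-medium activated. 24hr exposure, luminescence endpoint.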

“And” between values parts separate entries of the source, which are not always exact repeats. Equal entries are not always repeated. Records with an inconclusive call do not appear. Where a structure was tested more than once in an assay, its records may differ in their call. The source made the active and inactive calls. Unless noted, calls follow the shape of the dose curve; as a rule, active = well fitted curve in the direction sought with a large enough effect in the repeat runs; inconclusive = weak or mixed curves; inactive = no such curve, though single readings can be large; an effect the other way counts as inactive or inconclusive.

Chain of Estrogen receptor (Homo sapiens) (P03372 whole entry, looked up): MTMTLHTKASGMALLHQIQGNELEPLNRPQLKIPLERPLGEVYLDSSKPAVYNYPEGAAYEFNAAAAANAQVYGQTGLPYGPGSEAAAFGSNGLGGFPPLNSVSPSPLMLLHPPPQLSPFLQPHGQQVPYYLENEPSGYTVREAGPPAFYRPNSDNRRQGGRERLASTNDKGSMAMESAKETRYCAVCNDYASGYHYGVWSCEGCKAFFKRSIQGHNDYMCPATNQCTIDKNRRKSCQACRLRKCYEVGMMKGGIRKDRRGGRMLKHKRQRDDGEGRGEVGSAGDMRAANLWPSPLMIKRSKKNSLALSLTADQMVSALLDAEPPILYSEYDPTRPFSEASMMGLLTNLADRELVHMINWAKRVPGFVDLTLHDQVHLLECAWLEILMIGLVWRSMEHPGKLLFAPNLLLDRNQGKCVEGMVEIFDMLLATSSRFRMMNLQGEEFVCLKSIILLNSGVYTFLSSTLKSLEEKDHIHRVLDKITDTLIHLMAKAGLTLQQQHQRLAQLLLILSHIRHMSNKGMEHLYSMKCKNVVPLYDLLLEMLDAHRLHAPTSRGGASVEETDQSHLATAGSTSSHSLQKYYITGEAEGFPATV

Turning to `CCOC(=O)C(C)OC(=O)c1cc(Oc2ccc(C(F)(F)F)cc2Cl)ccc1[N+](=O)[O-]` (stereo not given), the Potency entry in assay [1], in assay [2], in assay [3], in [4], in assay [5] and in assay [8] was “inactive” each time. In addition, the Potency entry in [9], in assay [10], in assay [11], in assay [12], in assay [13] and in assay [14] was “inactive” throughout. Also, the Potency result in assay [16], in assay [17], in assay [18] and in [19] was “inactive” throughout. The Potency is 30.7 µM (active) and inactive in assay [6]; 30.7 µM (active) in [7]. In addition, the result in assay [15] was inactive.
Consider `CCCCN(CC)c1c([N+](=O)[O-])cc(C(F)(F)F)cc1[N+](=O)[O-]`, for which the Potency result in assay [1], in [2], in assay [3], in [4], in assay [5] and in assay [6] was “inactive” in each case. Further, the Potency entry in [8], in [9], in assay [10], in assay [11], in assay [12] and in assay [14] was “inactive” each time. The Potency result in assay [16], in assay [17], in assay [18] and in assay [19] was “inactive” each time. The Potency in assay [7] was 17.7 µM (active). Also, the molecule was classed as inactive in [15].
Turning to `O=P(Oc1ccccc1)(Oc1ccccc1)Oc1ccccc1`, the Potency entry in assay [1], in [2], in [3], in assay [4], in assay [5] and in assay [6] was “inactive” throughout. For the same molecule, the Potency entry in [7], in [8], in assay [9], in assay [10], in assay [11] and in assay [12] was “inactive” each time. In addition, the Potency entry in assay [13], in assay [14], in [16], in assay [17] and in assay [18] was “inactive” in each case. In addition, in assay [15], the outcome was inactive. In addition, the Potency in assay [19] is 1.08 µM (active) and 2.43 µM (active).
Take `CCCCC(CC)COC(=O)Cl` (stereo not given): the Potency entry in [1], in assay [2], in [3], in assay [4], in [5] and in assay [6] was “inactive” each time. Besides, the Potency result in [7], in [8], in assay [9], in [11], in assay [13] and in [14] was “inactive” throughout. Further, the Potency entry in assay [16], in [17], in assay [18] and in [19] was “inactive” in each case. The Potency entry in [10] is “inactive and 38.9 µM (active)”. In addition, the result in assay [15] was inactive.
For `O=P(O)(O)CCCl`, the Potency entry in assay [1], in [2], in assay [3], in [4], in assay [5] and in [6] was “inactive” in each case. The Potency entry in [7], in assay [8], in assay [9], in assay [10], in assay [11] and in assay [12] was “inactive” throughout. Also, the Potency entry in [13], in assay [14], in [16], in [17], in [18] and in assay [19] was “inactive” each time. Also, the outcome in [15] was inactive.
In the case of `CN(C)C(=O)Nc1ccc(Cl)cc1`, the Potency result in [1], in [2], in assay [3], in [4], in assay [5] and in assay [6] was “inactive” each time. For the same molecule, the Potency entry in [7], in [8], in assay [9], in [10], in assay [11] and in [12] was “inactive” each time. The Potency entry in assay [14], in assay [16], in assay [17], in assay [18] and in assay [19] was “inactive” each time. The molecule was called inactive in [15].
For the molecule `O=[N+]([O-])c1cccc2ccccc12`, the Potency entry in [1], in [2], in [3], in assay [4], in assay [5] and in assay [6] was “inactive” throughout. The Potency result in [7], in assay [8], in [9], in assay [10], in assay [11] and in assay [12] was “inactive” throughout. The Potency result in assay [13], in [14], in assay [16], in assay [17], in [18] and in assay [19] was “inactive” throughout. In addition, in assay [15], the result was inactive.

The values above are taken from PubChem BioAssay (Tox21).
